Among the data in PubChem BioAssay (NCI) are growth values, retold here.

About 83,000 compounds went through this panel and 20% of them were active in at least one assay; those are over-represented in the sample as a whole.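 48-hour exposure, single concentration, 96-well plates; percent growth endpoint where 0 means no net growth. Active: below 10.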 A number with no mark means an inactive call. The source made the active and inactive calls.

Common to all, as to test: NCI-60 one-dose screen, 48 h (100 = growth as untreated, 0 = no growth, -100 = all killed)
What all share (conditions): 10 µM unless noted

Test [1] has as its system NCI-H23 lung.
The subject of test [2] is NCI-H226 lung.
The test system of test [3] is NCI-H322M lung.
Test [4] has as its system HOP-62 NSCLC.
The subject of test [5] is NCI-H460 lung.
For test [6], the system named is HOP-92 NSCLC.
The test system of test [7] is NCI-H522 lung.
For test [8], the system named is A549/ATCC NSCLC.
Test [9] relates to 786-0 renal.
Test [10] deals with COLO 205 colon.
Test [11] has as its system DU-145 prostate.
Test [12] has as its system K-562 leukemia.
Test [13] relates to MALME-3M melanoma.
Test [14] relates to MDA-MB-231 breast.
The subject of test [15] is RXF 393 renal.
In test [16] the test system is SF-268 CNS.
Test [17] deals with SF-295 CNS.
Test [18] concerns SF-539 CNS.
Test [19] concerns M14 melanoma.
Test [20] has as its system UACC-257 melanoma.

As to `Cc1cc(N2CCOCC2)nc(N(CCNc2ccnc3cc(Cl)ccc23)Cc2cccs2)n1`, the growth in [1] is 35.4%; in [2], 54.6%; in test [3] it was 26.9%; in [4], 19.8%; in test [5], 7.16% (active); in test [6], 15.6%. The growth in [7] is -21.5% (active); in [8] it was 28.7%; in test [9], -35.2% (active); in test [10], -69.2% (active); in test [11], 42%; in [12], 2.63% (active). The growth in [13] was -18.4% (active); in [14], -0.994% (active); in [15], -46.5% (active); in [16], 43.8%; in [17], -54% (active); in test [18], -65.7% (active). In addition, the growth in [19] is 3% (active).
In the case of `Cc1cc2c(-c3nc4ccccn4c3NC3CCCCC3)c(O)c(O)cc2c(O)c1-c1c(C)cc2c(-c3nc4ccccn4c3NC3CCCCC3)c(O)c(O)cc2c1O`, the growth in test [1] is 30.7%; in [2], 53.6%; in [3], 54.9%; in test [4] it was 26%; in test [5], 19.2%; in test [6], -3.03% (active). The growth in test [7] was 15.1%; in test [8] it was 22.8%; in [9], 72.4%; in test [10], 14.8%; in test [11] it was 32.3%; in [12], 10.2%. Moreover, the growth in test [13] is 42.5%; in [14], 26.5%; in [15], 39%; in test [16] it was 38.2%; in test [17] it was 16.6%; in [18], 16.9%. In test [19], the growth is 16.5%.
On to `C=CC(=O)N(C)[C@H]1C[C@H]2OC(C)(C1OC)n1c3ccccc3c3c4c(c5c6ccccc6n2c5c31)C(=O)NC4` (stereo partly drawn), for which the growth in test [1] is 4.64% (active); in [2], -60.7% (active); in test [3], 6.29% (active); in test [4] it was -15.4% (active); in test [5], 1.35% (active); in test [6] it was -21.8% (active). In addition, the growth in test [7] was -54.5% (active); in test [8] it was 9.49% (active); in test [9], -74.2% (active); in test [10] it was -75.3% (active); in test [11] it was 28.7%; in test [12], 4.26% (active). For the same compound, the growth in [13] is -46.7% (active); in test [14], 7.42% (active); in test [15], -90.1% (active); in test [16], 6.45% (active); in test [17], -27% (active); in [18] it was -49.1% (active). The growth in [19] was -1.74% (active).
For the compound `Cc1cc(N(CCNc2ccnc3cc(Cl)ccc23)Cc2ccc3c(c2)OCO3)nc(N2CCCC2)n1`, the growth in test [1] was 20.8%; in test [2], 65.4%; in [3], 13.5%; in test [4], -25.8% (active); in test [5], -9.96% (active); in [6], 60.5%. For the same compound, the growth was -28.7% (active) in test [7]; 8.39% (active) in [8]; -92% (active) in test [9]; -78.2% (active) in [10]; 29.7% in [11]; -33.2% (active) in test [12]. Also, the growth in test [13] was -72.8% (active); in [14], -8.4% (active); in [15], -70.7% (active); in test [16] it was 22.8%; in test [17] it was -65.3% (active); in [18], -93.3% (active). Further, in [19], the growth is -78.2% (active).
`C=CC(=O)Nc1cccc(Nc2nc(Nc3ccc(N4CCN(C(C)=O)CC4)cc3OC)ncc2C(F)(F)F)c1`: the growth in test [1] was 26.7%; in test [2], 26.8%; in [3], -28.9% (active); in test [4] it was 27.6%; in test [5], 9.55% (active); in test [6], -18.1% (active). The growth in test [7] is -12% (active); in test [8], 5.15% (active); in test [9] it was 8.43% (active); in [10] it was -37.4% (active); in [11], 16.7%; in test [12] it was 18.7%. In addition, the growth in test [13] is 22.2%; in test [14], 21.7%; in [15], -11.2% (active); in test [16], 24.1%; in test [17], 39.5%; in test [18], 18.6%. Besides, the growth in test [20] is 24.5%; in [19], 16.9%.
On to `CC(C)OP(=O)(CCC(=O)c1c[nH]c2ccccc12)OC(C)C`, for which the growth is 96.8% in test [1]; 94% in test [2]; 103% in [3]; 88.1% in [4]; 114% in test [5]; 95.5% in test [6]. Besides, the growth is 86.9% in test [7]; 68.7% in test [8]; 109% in test [9]; 103% in test [10]; 116% in test [11]; 95.6% in [12]. Further, the growth is 97.2% in test [13]; 106% in test [14]; 114% in test [15]; 101% in test [16]; 104% in test [17]; 97.4% in test [18]. The growth in test [19] was 98.4%.
For `CN1CCN(c2nc(NCCNc3ccnc4cc(Cl)ccc34)c3ccccc3n2)CC1`, the growth in [1] is 44.9%; in [2], 62%; in test [3], 21.3%; in test [4] it was 13.7%; in [5] it was 11.6%; in [6] it was 53%. The growth in test [7] was -20.2% (active); in test [8] it was 1.62% (active); in test [9], -33.3% (active); in [10], -62.6% (active); in test [11] it was 34.6%; in [12], -14.1% (active). Further, the growth in test [13] was -57.4% (active); in test [14], -10.8% (active); in [15], -35.8% (active); in test [16], 32.6%; in [17], -38.7% (active); in test [18] it was -78.4% (active). Besides, the growth in test [19] is -63.3% (active).
`CN(N)c1nc2sc3c(c2c(=O)[nH]1)CCCC3`: the growth was 93.5% in [1]; 101% in [2]; 96.9% in [3]; 76.6% in test [4]; 104% in test [5]; 107% in test [6]. In addition, the growth in [7] is 89.2%; in [8], 81.1%; in test [9], 98.2%; in [10], 100%; in test [11], 101%; in test [12], 109%. Also, the growth was 88.7% in [13]; 102% in test [14]; 108% in test [15]; 95.9% in test [16]; 93% in [17]; 98.7% in [18]. In addition, the growth in test [19] is 98.7%.
